Source: PubChem BioAssay (NCATS)
Results filed as inconclusive are left out. Active and inactive are the calls of the source. Unless noted, calls follow the shape of the dose curve; as a rule, active = well fitted curve in the direction sought with a large enough effect; inconclusive = small, poorly fitted or top-dose-only effect, or another doubt; inactive = no such curve, though single readings can be large; an effect the other way counts as inactive or inconclusive.

Legend:
[1] = AP1 Signaling Pathway (AID 357; active = well fitted curve in either direction with a large enough effect, not every such curve was filed as active;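 also: ME-180 reporter cells stimulated with EGF at its EC50 level; % is scaled to controls: 0 for no effect and ±100 for the full control effect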); conditions: ME-180 AP-1-bla reporter, EGF-induced, beta-lactamase ratio, 5 h; at 38 µM (top of the series)
Summary of the method: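 First, ME-180 AP-1-bla cells were cultured overnight at 37 °C in low-serum Opti-MEM. Next, titrated compounds with EC50 EGF were incubated 5 hours. Finally, CCF4 was added for 2.5 hours and the 460/530 nm ratio recorded.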

[2] = Stat Signaling Pathway (AID 446; active = well fitted curve in either direction with a large enough effect, not every such curve was filed as active;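 also: ME-180 cervical cancer cells given 40 pM IL-6 alongside compound; SIE-controlled beta-lactamase reporter measured as 460/530 nm FRET emission ratio; % is scaled to controls: 0 for no effect and ±100 for the full control effect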); conditions: ME-180 (cervical carcinoma) SIE beta-lactamase reporter, IL-6 stimulated, 5 h; at 38 µM (top of the series)
Summary of the method: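 Emission at 460 and 530 nm (excitation 405 nm) reports SIE-controlled beta-lactamase in ME-180 cells. Cells received compound with 40 pM IL-6 for 5 hrs at 37 C; data scaled between 300 pM IL-6 and 125 nM JAK-inhibitor controls.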

[3] = molecular target: Glucocorticoid receptor (Homo sapiens) (UniProt P04150); experiment: GR-EFC Redistribution (AID 451; calls by dose curve; also: potency is read from the fitted curve at half-maximal effect); conditions: CHO-K1 GR-EFC translocation, beta-gal luminescence, 2 h
Chain of Glucocorticoid receptor (Homo sapiens) (P04150 whole entry, looked up, the tested form may be a part): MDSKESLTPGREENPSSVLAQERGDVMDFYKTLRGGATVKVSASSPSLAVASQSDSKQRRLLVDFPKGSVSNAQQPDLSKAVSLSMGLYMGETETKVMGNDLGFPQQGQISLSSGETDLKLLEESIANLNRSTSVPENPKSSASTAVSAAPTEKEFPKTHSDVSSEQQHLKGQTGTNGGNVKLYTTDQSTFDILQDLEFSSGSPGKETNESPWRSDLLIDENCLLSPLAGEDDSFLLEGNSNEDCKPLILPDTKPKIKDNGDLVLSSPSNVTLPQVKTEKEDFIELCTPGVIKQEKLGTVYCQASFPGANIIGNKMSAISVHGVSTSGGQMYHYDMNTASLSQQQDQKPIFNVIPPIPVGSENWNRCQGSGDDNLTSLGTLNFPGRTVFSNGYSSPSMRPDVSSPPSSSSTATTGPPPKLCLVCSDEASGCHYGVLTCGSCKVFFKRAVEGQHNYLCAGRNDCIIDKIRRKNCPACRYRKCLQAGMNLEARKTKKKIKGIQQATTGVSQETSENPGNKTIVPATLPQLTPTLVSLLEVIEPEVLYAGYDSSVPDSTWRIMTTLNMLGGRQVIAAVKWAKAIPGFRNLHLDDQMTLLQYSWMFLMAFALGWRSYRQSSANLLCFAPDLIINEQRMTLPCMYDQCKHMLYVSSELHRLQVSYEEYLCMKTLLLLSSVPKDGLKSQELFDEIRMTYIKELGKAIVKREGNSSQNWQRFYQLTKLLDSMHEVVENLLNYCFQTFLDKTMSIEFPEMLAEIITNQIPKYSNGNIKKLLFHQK
Summary of the method: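 Translocation of GR-ED fusion to nuclear EA restores b-gal, read by luminescence after 1 h room-temperature detection. Engineered CHO-K1 biosensor cells, 1,000/well, exposed 2 h at 37 C to titrations up to 46 uM final.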

[4] = molecular target: Mitogen-activated protein kinase 10 (Mus musculus) (UniProt Q61831); experiment: JNK3 AlphaScreen Assay (AID 530; active = well fitted curve in either direction with a large enough effect, not every such curve was filed as active;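 also: kinase came from lysate of stimulated human HepG2 cells; signal reports phosphorylation of biotinylated GST-cJun 1-79 at Ser73 with 10 µM ATP; % is scaled to controls: 0 for no effect and ±100 for the full control effect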); conditions: JNK3 lysate, c-Jun phosphorylation; series mostly up to 57.1 µM
Summary of the method: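 qHTS titrations with 15 min compound pre-incubation before adding ATP (10 uM final). Read-out: AlphaScreen of Ser73-phosphorylated biotin-GST-cJun using HepG2 lysate JNK3 activated by IL-1β and TNFα.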

[5] = molecular target: 3',5'-cyclic-AMP phosphodiesterase 4B (Homo sapiens) (UniProt Q07343); experiment: qHTS Assay for Inhibitors of PDE-IV (AID 607; active = well fitted activation curve with a large enough effect in the main read-out, with a control signal flat, not every such curve was filed as active; also: % of control where 0% means no effect); conditions: HEK293 ACTOne CNG channel cells, membrane potential fluorescence; series mostly up to 22.9 µM
Chain of 3',5'-cyclic-AMP phosphodiesterase 4B (Homo sapiens) (Q07343 whole entry, looked up): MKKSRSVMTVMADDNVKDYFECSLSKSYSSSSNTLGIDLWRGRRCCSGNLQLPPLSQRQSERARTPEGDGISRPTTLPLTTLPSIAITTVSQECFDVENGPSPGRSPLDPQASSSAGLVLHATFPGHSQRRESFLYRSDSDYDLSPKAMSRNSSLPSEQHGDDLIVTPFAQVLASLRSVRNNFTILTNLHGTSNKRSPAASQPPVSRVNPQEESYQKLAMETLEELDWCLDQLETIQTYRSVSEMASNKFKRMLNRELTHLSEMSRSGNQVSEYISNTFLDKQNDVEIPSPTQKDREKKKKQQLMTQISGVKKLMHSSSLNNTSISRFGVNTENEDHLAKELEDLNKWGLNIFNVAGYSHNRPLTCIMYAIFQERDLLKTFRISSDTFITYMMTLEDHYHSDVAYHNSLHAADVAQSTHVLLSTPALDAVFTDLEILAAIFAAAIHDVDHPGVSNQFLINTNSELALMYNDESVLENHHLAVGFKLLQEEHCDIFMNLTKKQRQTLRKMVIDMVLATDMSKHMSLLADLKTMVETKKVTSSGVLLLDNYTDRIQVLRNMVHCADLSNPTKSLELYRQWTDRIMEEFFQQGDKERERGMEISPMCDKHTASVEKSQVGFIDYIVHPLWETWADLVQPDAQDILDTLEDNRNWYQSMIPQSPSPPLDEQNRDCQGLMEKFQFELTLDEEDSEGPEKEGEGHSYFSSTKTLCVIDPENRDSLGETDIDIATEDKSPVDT
Summary of the method: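 The readout is membrane depolarisation from a cAMP-sensing CNG channel, detected with a potential dye at ex 535/em 590. Cells were HEK293-derived (endogenous PDE-IV) at 1000 cells/well, titrated up to 22.9 uM final.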

[6] = molecular target: DNA dC->dU-editing enzyme APOBEC-3G (Homo sapiens) (UniProt Q9HC16); experiment: qHTS for inhibitors of Vif-A3G interactions: Validation (AID 588379); conditions: Vif-A3G protein interaction assay; series mostly up to 46.1 µM; also: 0% is about no effect
Chain of DNA dC->dU-editing enzyme APOBEC-3G (Homo sapiens) (Q9HC16 whole entry, looked up): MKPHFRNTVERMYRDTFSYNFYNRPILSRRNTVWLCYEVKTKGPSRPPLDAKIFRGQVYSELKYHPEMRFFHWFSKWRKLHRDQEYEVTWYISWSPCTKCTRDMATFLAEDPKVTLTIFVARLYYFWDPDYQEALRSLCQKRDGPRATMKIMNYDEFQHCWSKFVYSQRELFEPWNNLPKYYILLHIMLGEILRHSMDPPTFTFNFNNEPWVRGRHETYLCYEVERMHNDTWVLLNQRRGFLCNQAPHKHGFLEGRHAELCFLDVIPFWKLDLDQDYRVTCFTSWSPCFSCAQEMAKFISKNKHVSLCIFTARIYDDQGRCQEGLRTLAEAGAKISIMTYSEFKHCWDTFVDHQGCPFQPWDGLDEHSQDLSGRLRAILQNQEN
Summary of the method: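 Yellow fluorescence (Ex 488, Em 500-530) of Vif-coexpressing HeLa A3G-eYFP cells, scanned by Acumen cytometer, reports blocked A3G degradation. Cells plated at 700/well overnight at 37 deg C before compound addition, then a further overnight compound incubation at 37 deg C.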

[7] = molecular target: Luciferin 4-monooxygenase (Photinus pyralis) (UniProt P08659); experiment: Biochemical firefly luciferase enzyme assay for NPC (AID 624030);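 also: purified P. pyralis luciferase at 10 nM with luciferin and ATP substrate; 0% = DMSO and -100% = full luciferase inhibition by PTC124 control; nearly all actives have a fitted effect of over 70% in size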; conditions: purified P. pyralis luciferase, luminescence, 5 min; series mostly up to 58.6 µM
Chain of Luciferin 4-monooxygenase (Photinus pyralis) (P08659 whole entry, looked up): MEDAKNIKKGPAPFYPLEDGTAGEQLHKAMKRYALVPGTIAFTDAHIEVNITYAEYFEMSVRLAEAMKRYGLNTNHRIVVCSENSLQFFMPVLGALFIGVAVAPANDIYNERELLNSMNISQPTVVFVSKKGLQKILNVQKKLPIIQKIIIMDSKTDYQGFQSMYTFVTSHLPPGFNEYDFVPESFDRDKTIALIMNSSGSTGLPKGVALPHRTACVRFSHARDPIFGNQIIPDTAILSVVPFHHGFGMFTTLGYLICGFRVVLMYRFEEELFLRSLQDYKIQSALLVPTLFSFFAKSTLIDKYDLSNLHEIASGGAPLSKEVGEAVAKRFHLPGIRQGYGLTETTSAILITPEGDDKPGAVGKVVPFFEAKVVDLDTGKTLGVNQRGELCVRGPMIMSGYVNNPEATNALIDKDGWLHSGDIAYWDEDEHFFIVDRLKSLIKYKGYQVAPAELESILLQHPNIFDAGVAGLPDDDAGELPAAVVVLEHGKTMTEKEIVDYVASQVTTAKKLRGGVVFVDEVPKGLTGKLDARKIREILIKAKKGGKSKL
Summary of the method: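 Direct inhibition of firefly luciferase enzyme (10 nM final, 50 mM Tris Acetate) assessed by luminescence within 5 minutes. Percent activity scaled between DMSO and PTC124 positive control, with concentration-effect curves classified by fit quality and response.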

[8] = system: Zika virus NS2B-NS3 protease; experiment: Primary screen GU AMC qHTS for Zika virus inhibitors (AID 1347154); conditions: Zika NS2B-NS3 unlinked protease, AMC fluorogenic substrate; series mostly up to 54.1 µM;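 also: 0% = no-inhibitor control and -100% = no-enzyme control; nearly all actives have a fitted effect of over 70% in size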
Summary of the method: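 Fluorogenic AMC-substrate cleavage by noncovalent NS2B-NS3 protease complex (25 nM, pH 8.0 Tris buffer with Tween 20) followed for 15 minutes at room temperature (~20% conversion). Percent inhibition from ex340/em450 signal change, fitted by 4-parameter Hill equation.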

[9] = Primary qHTS for small molecule stabilizers of the endoplasmic reticulum resident proteome: Secreted ER Calcium Modulated Protein (SERCaMP) assay (AID 1508630); conditions: SH-SY5Y GLuc-SERCaMP (Gaussia luciferase released on ER calcium loss) secretion, thapsigargin, luminescence; series mostly up to 38.4 µM; also: % is scaled to controls: 0 for no effect and ±100 for the full control effect
Summary of the method: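 The SH-SY5Y reporter protocol was run at 3 concentrations up to 38.3 uM (primary) or 11 concentrations (follow-up): 16 h compound, 100 nM thapsigargin for 4 h, then extracellular luciferase luminescence.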

OCc1cc([C@@H](O)CNCCCCCCOCCCCc2ccccc2)ccc1O
inactive: activity change, negative = inhibition [1] 9.46% | activity, negative = inhibition [2] -26.7% | Potency [3] > 46 µM | Potency [4] | Potency [5] | Potency [6] | Potency [7] | Potency [8] | Potency [9]
